Candida biofilm: clotrimazole potentiators killing Candida biofilms, primary screen, with clotrimazole, Alamar Blue; inhibition, % at 6 µM; 0.14% of 85,000 active; AID 834, 2007; C. albicans biofilm + clotrimazole;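 active means inhibition above 20%; inactive means inhibition below 20%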;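 further: preformed 24 hr biofilms exposed to compound for 48 hr; 0% = biofilm without compound and 100% = blank killed by clotrimazole plus chlorhexidine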
PostGolgi yeast: phenotypic screen on post-Golgi transport, primary screen | post-Golgi transport phenotypic cell assay | inhibition, % at 10 µM | 0.9% of 98,000 active;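 further: yeast cells grown in 1536-well plates; yeast grown about 18 h at 30C before absorbance read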
EphB4 ephrin blk: EphB4-ephrin-B2 interaction antagonists, primary screen, biochemical, TNYL-RAW peptide probe, fluorescence polarization. Ephrin type-B receptor 4 (Homo sapiens), P54760. EphB4 LBD / TNYL-RAW-Alexa532 peptide. inhibition, % at 7 µM. 0.15% of 97,000 active. AID 720, 2007;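 active means inhibition above the screen-wide mean inhibition plus 3 SD, cut at about 15% in these data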;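 further: 0% = DMSO wells and 100% = excess unlabeled TNYL-RAW peptide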
Target sequence (P54760 whole entry, looked up, the tested form may be a part): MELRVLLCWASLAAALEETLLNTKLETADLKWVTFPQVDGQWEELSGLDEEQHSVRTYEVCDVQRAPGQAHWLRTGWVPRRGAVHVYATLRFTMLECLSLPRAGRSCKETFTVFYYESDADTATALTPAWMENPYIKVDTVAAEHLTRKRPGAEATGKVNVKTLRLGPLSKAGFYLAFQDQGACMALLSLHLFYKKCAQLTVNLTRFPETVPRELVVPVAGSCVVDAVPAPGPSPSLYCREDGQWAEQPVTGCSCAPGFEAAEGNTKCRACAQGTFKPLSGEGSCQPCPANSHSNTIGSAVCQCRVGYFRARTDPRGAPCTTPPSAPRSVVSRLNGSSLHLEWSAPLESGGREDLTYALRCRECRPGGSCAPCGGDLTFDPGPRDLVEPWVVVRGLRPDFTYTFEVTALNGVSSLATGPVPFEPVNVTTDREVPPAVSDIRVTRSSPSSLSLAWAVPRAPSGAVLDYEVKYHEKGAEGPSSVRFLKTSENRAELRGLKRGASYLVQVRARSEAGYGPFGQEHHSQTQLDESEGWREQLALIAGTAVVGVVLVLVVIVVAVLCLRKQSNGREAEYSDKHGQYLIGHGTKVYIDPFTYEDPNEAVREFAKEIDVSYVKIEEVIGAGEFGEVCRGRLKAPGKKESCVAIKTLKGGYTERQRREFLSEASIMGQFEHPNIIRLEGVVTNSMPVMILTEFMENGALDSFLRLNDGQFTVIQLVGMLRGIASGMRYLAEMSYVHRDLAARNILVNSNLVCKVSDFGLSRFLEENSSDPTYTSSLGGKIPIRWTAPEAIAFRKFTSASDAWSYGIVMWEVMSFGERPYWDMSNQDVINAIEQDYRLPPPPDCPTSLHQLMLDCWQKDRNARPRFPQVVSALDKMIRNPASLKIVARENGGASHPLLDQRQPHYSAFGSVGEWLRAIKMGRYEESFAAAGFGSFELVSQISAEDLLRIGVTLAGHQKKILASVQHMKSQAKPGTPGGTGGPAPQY
PostGolgi ctrl: growth inhibition of yeast control strain, primary screen, counter-screen for post-Golgi transport modulator project. efflux-deficient yeast background strain, growth absorbance A615, 16 h. inhibition, % at 10 µM. 5% of 98,000 active. AID 738, 2007
* hit, by the source's call; . = not tested or not shown. The list is not random: actives were taken first. Their share in the collection is about 5.2%. Unless noted, no stated cut-off is given here; in the data, active means inhibition above about 30%; inactive means the rest.

SMILES | Candida biofilm | PostGolgi yeast | EphB4 ephrin blk | PostGolgi ctrl
Cc1ccc2cc(C#N)c(N3CCCN(C(=O)C4CCCO4)CC3)nc2c1C (stereo not drawn) | -1 | -1 | . | 18
CC(C(=O)N1CCN(c2ccc(Cl)cc2)CC1)c1ncc(C(F)(F)F)cc1Cl (stereo not drawn) | . | 2 | 7 | 28
CCOC(=O)N1CCN(c2ncnc3c2[nH]c2ccc(OC)cc23)CC1 | 9 | -5 | 2 | 37*
Cc1cc2oc(=O)cc(CSc3nc(N)cc(N)n3)c2cc1C | . | 1 | 1 | 0
COC(=O)c1ccc2c(c1)NC(=O)C(N1CCOCC1)S2 (stereo not drawn) | . | -1 | -10 | 14
Cn1c(=O)[nH]c(=O)c2c1nc(CN1CCN(c3cccc(Cl)c3)CC1)n2CCc1ccccc1 | 1 | -2 | -8 | 14
CC(C)n1c(C(=O)OCC(=O)NCc2ccc3c(c2)OCO3)cc2sccc21 | 3 | 0 | -2 | 37*
O=S1(=O)C=CC(Nc2ccccc2)C1 (stereo not drawn) | 6 | 2 | -8 | 16
COc1ccc(S(=O)(=O)NCCc2csc(-c3cccnc3)n2)cc1 | 9 | 5 | 2 | 22
Cc1noc(C)c1C(=O)OCC(=O)Nc1cc(Cl)ccc1Oc1ccccc1 | 4 | 1 | 4 | 38*
CCOC(=O)c1cnc(-n2nc(C)cc2C)nc1NCc1ccccc1 | 3 | 4 | -3 | 46*
COc1ccc(OC)c(C(O)c2nc3ccccc3n2C(C)C)c1 (stereo not drawn) | 2 | 1 | -5 | 6
O=C(Nc1ccc(CN2CCCCC2)cc1)c1ccc2c(c1)OCO2 | 6 | -2 | -1 | -4
CCc1cc(-c2n[nH]c(=S)n2Cc2ccccc2)cs1 | . | 13 | 4 | 20
O=C(Nc1cccc2ccccc12)c1ccc(Cn2cc(Cl)cn2)cc1 | . | -19 | -9 | 39*
COc1cc2c(cc1NC(=O)CN1CCN(S(=O)(=O)c3ccc(C)cc3)CC1)oc1ccccc12 | . | 17 | 7 | 13
CC(OC(=O)c1ccc2ccccc2n1)C(=O)Nc1ccc(N2CCOCC2)cc1 (stereo not drawn) | -6 | 4 | 8 | 31*
COc1ccc(CNC(=O)c2cc(C3CC3)on2)cc1 | 5 | -6 | . | 33*
Cc1ccc(N=Cc2c(O)n(-c3cc(Cl)ccc3N3CCOCC3)c(=O)c3ccccc23)cc1C | 6 | 8 | -4 | 4
COc1ccc(S(=O)(=O)Nc2ccccc2SC)cc1C | -3 | 1 | 5 | 36*
CNS(=O)(=O)c1cccc(C(=O)Nc2cccnc2)c1 | . | -3 | -3 | 34*
COc1cccc(C2N(c3cccc(Cl)c3)C(=O)C3CCCN32)c1 (stereo not drawn) | -6 | -2 | -6 | 2
O=S(=O)(Nc1ccccc1)c1ccc(Oc2ncc(C(F)(F)F)cc2Cl)cc1 | . | 12 | 1 | 59*
Cc1ccccc1N1CCN(Cc2c(C#N)c3ccccc3n2C)CC1 | 1 | 2 | -1 | 14
O=C(CSc1nccn1-c1ncc(C(F)(F)F)cc1Cl)c1ccc(Cl)cc1 | . | 3 | 5 | 32*
SMILES | Candida biofilm | PostGolgi yeast | EphB4 ephrin blk | PostGolgi ctrl
COCc1nnc(NC(=O)CC(c2ccccc2)c2ccccc2)s1 | -2 | -9 | 17* | 2
O=C(CNC(=O)c1ccco1)OCC(=O)c1ccc2ccccc2c1 | 6 | -4 | -5 | -3
COc1ccc(S(=O)(=O)N2CCC(C(=O)N3CCCCCC3)CC2)cc1 | -3 | -1 | 7 | 16
COc1ccc(CCC(=O)N2CCN(S(=O)(=O)c3ccc4ccccc4c3)CC2)cc1 | 7 | 0 | 0 | 37*
O=C1CCCc2oc3ccc(O)cc3c21 | 3 | . | -7 | .
Cc1nc(-c2cccc(NS(=O)(=O)c3cccc4ccccc34)c2)cs1 | -2 | -4 | 1 | 63*
Cc1ccc(SC/C(O)=C(\C#N)c2nc3ccccc3n2C)cc1 | 1 | -2 | 0 | 37*
CCOc1ccc(NC(=O)c2cc3cc4ccc(OC)cc4nc3o2)cc1 | 58* | -7 | 3 | 2
COc1ccc(-c2nc3c(=O)n(C)c(=O)[nH]c3n2CCc2ccccc2)cc1 | 7 | 1 | 2 | -1
COc1nc(NC23CC4CC(CC(C4)C2)C3)nc(OC)n1 | . | -1 | 7 | 34*
N#CC(c1nc2ccccc2nc1N1CCCC1)S(=O)(=O)c1ccccc1 (stereo not drawn) | 2 | -1 | 9 | 31*
O=C(OCCN1CCN(c2ncc(C(F)(F)F)cc2Cl)CC1)c1ccc(Cl)cc1 | . | 16 | 2 | 31*
O=C(CCc1nc(-c2ccccc2F)no1)Nc1ccc(Oc2ccccc2)cc1 | 2 | -8 | -5 | 34*

Compound activity (PubChem)
